25 compounds from PubChem BioAssay AID720690 (Broad Institute, 2013) can be followed below.

The structures appear in SMILES notation. Results with a measured potency or affinity are listed apart. Calls of active or inactive are those of the source.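 The calls were made as follows: active = every repeat run showing a signal drop whose fitted half-maximal concentration is at most twice the top tested concentration; inconclusive = repeat runs disagree, or flat partial drop, or poor fit; inactive = the rest.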

The nature of the assay: general mammalian cell viability loss – activator set, cherry-pick, cytotoxicity control for miR-122 modulator project, dose response (AID 720690). The settings on record: HEK293T viability, CellTiter-Glo luminescence, 48 h; series mostly up to 26 µM.
For `CCN(C[C@H]1N[C@H](CO)[C@H]1c1ccc(C2=CCCC2)cc1)C(=O)c1cccnc1`, the compound was classed as inactive.
The entry for `C[C@@H]1CN([C@@H](C)CO)S(=O)(=O)c2ccc(C#Cc3ccncc3)cc2O[C@@H]1CN(C)C(=O)C1CCOCC1` is “inactive”.
Regarding `COCC(=O)N1[C@@H](CO)[C@@H]2c3ccccc3N(C(=O)c3cccnc3)C[C@@H]21`, the result was inactive.
The value for `O=C(c1ccc(CNc2c(NC3CCCCC3)c(=O)c2=O)cc1)N1CCc2ccccc21` was “inactive”.
The value for `O=C(Nc1ccc(CN2CCOCC2)cc1)c1ccc(-c2ccc(Cl)cc2Cl)o1` was “inactive”.
The entry for `C[C@H](CO)N1C[C@H](C)[C@H](CN(C)C(=O)Nc2ccc3c(c2)OCO3)Oc2ncc(-c3cccc(C(F)(F)F)c3)cc2C1=O` is “inactive”; for `O=C(c1cccnc1)N1C[C@H]2[C@@H](c3ccccc31)[C@H](CO)N2C(=O)C1CCCC1` it is “inactive”; for `CN(C)CCCN(C(=O)CCc1ccccc1)c1nc2ccc(Br)cc2s1` it is “inactive”.
On to `COc1cccc(CNC(=O)C[C@@H]2CC[C@@H]3[C@@H](COc4ccc(NC(C)=O)cc4C(=O)N3C)O2)c1`, for which the outcome was inactive.
The value for `CCCCc1cc(=O)oc2cc(C)cc(OC(C)C(=O)O)c12` (stereo not given) was “inactive”.
The value for `CNC(=O)C[C@@H]1CC[C@@H]2[C@@H](COc3ccc(NC(=O)c4ccccc4OC)cc3C(=O)N2C)O1` was “inactive”; that for `COc1ccc(NC(=O)COC(=O)CCCc2c[nH]c3ccccc23)cc1` was “inactive”; that for `COc1ccc(CN2CCN(Cc3cccn3-c3ncccn3)CC2CCO)c(C)c1C` (stereo not given) was “inactive”.
Take `COc1cccc(CNC(=O)C[C@@H]2CC[C@@H]3[C@H](COc4ccc(NC(C)=O)cc4C(=O)N3C)O2)c1`: the call was inactive.
The entry for `CNC(=O)C[C@H]1CC[C@H]2[C@H](COc3ccc(NC(=O)c4cccc(OC)c4)cc3C(=O)N2C)O1` is “inactive”; for `CN1C(=O)c2cc(NC(=O)Cc3ccccc3)ccc2OC[C@@H]2O[C@@H](CC(=O)NCc3ccc(Cl)cc3)CC[C@H]21` it is “inactive”.
The entry for `O=C(CN1CCOCC1)NC[C@@H]1N[C@@H](CO)[C@@H]1c1ccc(-c2ccccc2)cc1` is “inactive”; for `COCC(=O)N(C)C[C@H]1Oc2cc(C#Cc3cccnc3)ccc2S(=O)(=O)N([C@@H](C)CO)C[C@@H]1C` it is “inactive”; for `CCS(=O)(=O)Nc1ccc2c(c1)C(=O)N(C)[C@@H]1CC[C@@H](CC(=O)NCCCN3CCOCC3)O[C@@H]1CO2` it is “inactive”.
The value for `Cc1cc(CN(C)C(=O)c2cc(COc3ccc4ncccc4c3)on2)on1` was “inactive”.
Turning to `O=C(CSc1nc2ccccc2s1)N1CCOCC1`, the result was inactive.
The entry for `C/C=C/c1ccc([C@@H]2[C@@H](CO)N(Cc3ccccn3)[C@H]2CNC(=O)CC)cc1` is “inactive”.
Consider `CCCN(C[C@@H]1N[C@@H](CO)[C@H]1c1ccc(-c2cccnc2)cc1)C(C)=O`, for which the call was inactive.
The entry for `CN1CCN(C(=O)C[C@H]2CC[C@@H]3[C@H](COc4ccc(NC(=O)c5cccs5)cc4C(=O)N3C)O2)CC1` is “inactive”.
The value for `Cc1cc2[nH]c3c4ccccc4nc(C)c3c2cc1C` was “inactive”.
